High-throughput results: PubChem BioAssay, several laboratories
CHT PAM – CHT positive allosteric modulators, primary screen, cell-based, membrane potential dye, choline EC20 | B-score at 10 µM | 310,000 tested, 0.49% active | CHT-expressing cells; active compounds read high; LV-AA mutant CHT in HEK293 cells | AID 488977, 2010 | High affinity choline transporter 1 (Homo sapiens), Q9GZV3;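 active means initial fluorescence not abnormally high and integrated response B-score, plate-corrected, over 3 SD above library mean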
Target sequence (Q9GZV3 whole entry, looked up): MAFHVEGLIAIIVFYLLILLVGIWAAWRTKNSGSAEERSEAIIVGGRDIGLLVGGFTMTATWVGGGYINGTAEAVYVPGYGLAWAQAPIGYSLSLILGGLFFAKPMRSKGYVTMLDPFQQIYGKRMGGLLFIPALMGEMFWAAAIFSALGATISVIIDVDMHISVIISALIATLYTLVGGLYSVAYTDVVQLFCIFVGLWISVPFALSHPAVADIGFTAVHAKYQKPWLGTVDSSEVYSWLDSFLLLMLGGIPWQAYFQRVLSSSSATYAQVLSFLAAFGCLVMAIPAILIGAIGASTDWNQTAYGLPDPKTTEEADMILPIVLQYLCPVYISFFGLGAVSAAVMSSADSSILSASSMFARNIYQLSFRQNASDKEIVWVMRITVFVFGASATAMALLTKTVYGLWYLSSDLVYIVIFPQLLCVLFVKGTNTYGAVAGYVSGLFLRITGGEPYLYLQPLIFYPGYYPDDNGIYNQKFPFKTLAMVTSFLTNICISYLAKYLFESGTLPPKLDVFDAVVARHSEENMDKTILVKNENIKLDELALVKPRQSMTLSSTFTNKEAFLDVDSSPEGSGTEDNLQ
GPR7 antag – GPR7 receptor antagonists, primary screen, cell-based, fluorescence, single concentration; GPR7-expressing cells, fluorescence antagonist assay; AID 1861, 2009; inhibition, % at 4.4 µM; 290,000 tested, 1.1% active; Neuropeptides B/W receptor type 1 (Homo sapiens), P48145; in the data active means inhibition above about 16%, passing the limit was not always enough;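 further: cells stimulated with the agonist NPW; 0% = agonist with vehicle and 100% = vehicle without agonist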
Kir21 inh – inhibitors of mouse Kir2.1 inward-rectifier potassium channel; AID 1672, 2009; HEK293-Kir2.1, FluxOR thallium flux fluorescence; active compounds read low; 310,000 tested, 0.85% active; Inward rectifier potassium channel 2 (Mus musculus), P35561; B-score at 10 µM;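 active means fluorescence ratio B-score at or below minus 3 SD of library scores, with starting-brightness B-score within 2 SD, cut at about -4.2 in these data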;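 further: channel flux triggered by added potassium and thallium sulfate stimulus; B-score of peak minus minimum fluorescence over baseline after thallium stimulus; more negative B-score means stronger Kir2.1 block with less thallium influx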
CHT inh – inhibitors of human choline transporter CHT; AID 488975, 2010; 310,000 tested, 0.86% active; B-score at 10 µM; High affinity choline transporter 1 (Homo sapiens), Q9GZV3; CHT-expressing cells, membrane potential dye, choline response; active compounds read low;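 active means B-score over 3 SD under the library average, and starting fluorescence ratio not unusually high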;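 further: choline stimulus applied at its EC90 after an EC20 pre-addition; B-score computed on integrated fluorescence ratio after choline addition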
TMEM16A act – TMEM16A chloride channel activators or potentiators, primary screen, cell-based, HTS; Anoctamin-1 (Mus musculus), Q8BHY3; HEK293 TMEM16A/YFP-H148Q/I152L, iodide quench fluorescence; active compounds read low; B-score at 10 µM; 340,000 tested, 0.3% active; AID 623877, 2012;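 active means fluorescence-ratio B-score plate-corrected deviation score at least 3 library SD below zero, with starting fluorescence score within 5 deviations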;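 further: channel opened by trigger with iodide after compound preincubation; score built on the fluorescence ratio of max minus min over baseline; more negative score means more quench and so TMEM16A activation or potentiation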
ANO1 block – TMEM16A chloride channel inhibitors, primary screen, cell-based, HTS; Anoctamin-1 (Mus musculus), Q8BHY3; HEK293 TMEM16A/YFP iodide influx fluorescence, ionomycin; normalized B-score (activity score, 25-100; higher = stronger inhibition) at 10 µM; 310,000 tested, 1.2% active;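 active means ratio plate-corrected score three or more library SD toward inhibition, starting fluorescence score within five deviations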;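 further: score derived from kinetic fluorescence span divided by baseline fluorescence per well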
CHT act confirm – CHT activators, confirmation, cell-based, membrane potential dye, duplicate; CHT-expressing cells, membrane potential dye fluorescence (FDSS); % of choline EC20–EC90 response window; HEK293 expressing CHT LV-AA mutant; choline added at its EC20; activation, % at 10 µM; shares compounds with CHT PAM; 2,500 tested, 91% active; AID 504833, 2011;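 active means primary screen active, with duplicate mean activation above negative control mean plus 3 SD, cut at about 11% in these data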
HEK293 MP dye – membrane potential response in parental HEK293 cells, counter-screen for CHT activator project, cell-based, membrane potential dye; shares compounds with CHT PAM; membrane potential dye fluorescence (FDSS); measured after EC20 choline addition; ratio readout change at 10 µM, hits read low; 2,500 tested, 62% active;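 active means duplicate-averaged ratio beyond 3 SD from buffer wells, up or down, though filed actives are nearly all decreases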
An asterisk follows results filed as active; i = inactive; · = no result given. Shown are actives, neighbours in structure and some others; about 3.7% of the full set was active somewhere.

SMILES	CHT PAM	GPR7 antag	Kir21 inh	CHT inh	TMEM16A act	ANO1 block	CHT act confirm	HEK293 MP dye
Cc1ccc(S(=O)(=O)Oc2cccc(/C=N/Nc3ccc(C(=O)O)cc3)c2)cc1	i	1	-0.73	i	i	i	·	·
CCCCC(=O)Nc1ccccc1N1CCN(c2ccccc2)CC1	i	7	1.7	i	i	i	22*	i
O=C(COc1ccc(Cl)cc1)NNC(=O)c1ccccc1C(=O)O	i	-4	-0.64	i	i	i	·	·
CCc1cccc(C)c1NC(=O)CN(C)Cc1ccccc1F	i	1	-2.4	i	i	i	13*	i
COc1ccc2nc(N/C(N)=N/C(=S)Nc3c(C)cccc3C)nc(C)c2c1	7.1*	7	2	i	i	i	50*	-41*
N#Cc1ccccc1S(=O)(=O)N1CCN(C(=O)CCc2ccccc2)CC1	·	·	·	·	i	·	·	·
Cc1cc(C)n2nc3nc4c(cc3c2n1)CCCC4	7*	-2	1.2	i	i	i	41*	-47*
COc1ccc(C(C)=O)cc1CSc1nnc2c(Cl)cc(Cl)cn12	9.6*	-1	-0.69	i	i	i	84*	-89*
Nc1ncnc(Nc2ccccc2Cl)n1	i	-7	-1.2	i	i	i	·	·
COc1ccc(-c2nc(CN3CCC(C(=O)N4CCc5ccccc54)CC3)c(C)o2)cc1OC	i	-14	0.95	i	i	i	39*	-38*
CCCc1nc2ccccc2c(C(=O)OC(C)C(=O)NCc2ccc3c(c2)OCO3)c1CC (stereo unspecified)	7.7*	7	-1.1	i	i	i	36*	i
Cc1noc(NC(=O)c2ccccc2)c1C#N	i	-1	0.22	i	i	i	·	·
CCN(CC(=O)Nc1c(F)cccc1F)C(=O)COc1cccc2c1OC(C)(C)C2	i	·	1.3	i	i	i	·	·
CCOC(=O)N1CCN(C(=O)CCCCCn2c(=S)[nH]c3ccsc3c2=O)CC1	i	-10	-1.1	i	i	i	·	·
Cc1ccc(C(=O)N2CCCCC2)cc1S(=O)(=O)N1CCOCC1	i	-6	2.5	i	i	i	·	·
O=[N+]([O-])c1ccc(Cl)c(-c2ccc(/C=N/n3cnnc3)o2)c1	i	-8	0.76	i	i	i	39*	-51*
CCOc1ccc(C(CC(=O)O)NC(=O)C2c3ccccc3Oc3ccccc32)cc1 (stereo unspecified)	i	7	0.14	i	i	i	·	·
N#Cc1c(NC(=O)c2ccccc2)sc2c1CCC2	i	2	-0.91	i	i	i	·	·
CCOC(=O)CSc1nc2sc3c(c2c(=O)n1C1CCCCC1)CCN(C)C3	8.1*	-7	-0.26	i	i	i	27*	-29*
COCCn1c(C)cc(C(=O)CSc2nc(C)c(C)c(C)n2)c1C	i	-6	0.88	i	i	i	·	·
COc1cccc(CN(C)C(=O)Cc2c[nH]c3ccccc23)c1	i	-14	1	i	i	i	·	·
CSc1nc(Cl)cc(N2CCOCC2)n1	i	-4	1.1	i	i	i	·	·
COc1cc(CNc2ccc(N3CCCC3)cc2)ccc1OCc1ccccc1	i	-7	·	i	i	i	·	·
CCOC(=O)c1sc2nccc(OC)c2c1N=CN(C)C	6.6*	-16	0.05	i	i	i	63*	-35*
CC(=O)NS(=O)(=O)c1ccc(NC(=S)NC(=O)CC(C)C)cc1	i	-3	0.79	i	i	i	·	·
SMILES	CHT PAM	GPR7 antag	Kir21 inh	CHT inh	TMEM16A act	ANO1 block	CHT act confirm	HEK293 MP dye
CCC1=C(OC(=O)N(CC)CC)N2C(=O)OC(=NCC3CC3)[C@]2(Cc2ccccc2)[C@H]2C1=CC[C@H]1C(=O)N(C)C(=O)[C@H]12	7.2*	·	-0.07	i	i	i	40*	i
c1cncc(N=c2scc(-c3cccc4ccccc34)n2CCCn2ccnc2)c1	8.2*	18	-1.3	i	i	i	7	i
COc1ccc(S(=O)(=O)N2CCCCCC2)cc1C(=O)N1CCCC(C(F)(F)F)C1 (stereo unspecified)	10*	·	0.03	i	i	i	15*	i
COc1cc(C(=O)c2cocc2C(=O)c2ccc3c(c2)OCO3)cc(OC)c1OC	11*	17	0.02	i	i	i	26*	i
CCOC(=O)/C=C1\NC(=O)CS1	i	-7	-0.55	i	i	i	·	·
COC(=O)c1ccc(C)c(NS(=O)(=O)c2ccc(OC)cc2)c1	8.1*	9	-2.1	i	i	i	48*	i
Cc1cc(/C=N/NC(N)=O)c(C)n1-c1ccc(F)cc1	14*	3	-0.41	i	i	i	23*	i
O=C(CCS(=O)(=O)c1ccccc1)N1CCN(c2ccc(F)cc2)CC1	i	-5	0	i	i	i	·	·
Cc1sc2nc3ccc(NCc4ccco4)nn3c(=O)c2c1C	6.6*	-1	0.42	i	i	i	12*	-37*
CC1(C)OC2C(O1)[C@@H](CO)O[C@H]2n1cnc2c(N)ncnc21 (stereo partly specified)	i	-14	0.4	i	i	i	·	·
CCOc1c(Cl)cc(C(=O)Nc2cccc(C(=O)O)c2)cc1Cl	i	1	0.1	i	i	i	·	·
OCCNCc1cc(Br)ccc1OCc1ccccc1Cl	i	18	-5.2	i	i	i	·	·
Cn1c(=O)c2c(nc(SCCN3CCOCC3)n2Cc2ccc(F)cc2)n(C)c1=O	i	-11	0.13	i	i	i	·	·
COc1ccccc1OCc1nnc(SCC(=O)N2CCCCC2)o1	·	-15	0.82	·	i	·	·	·
CC1CC(=O)Nc2ccccc2N1S(=O)(=O)c1cccc(Cl)c1 (stereo unspecified)	i	-4	0.37	i	i	i	·	·
CCn1cc(C(=O)OCC(=O)NCc2ccc3c(c2)OCO3)c(=O)c2ccc(C)nc21	10*	-13	0.02	i	i	i	60*	-56*
